Tb PFK inh-1: qHTS Assay to Find Inhibitors of T. brucei phosphofructokinase | ATP-dependent 6-phosphofructokinase (Trypanosoma brucei brucei), O15648 | T. brucei PFK, ADP-Glo luminescence | Potency, µM (doses to about 57.5 µM), without a hit: top-dose activity, negative = inhibition, most hits filed as inhibitors | hit rate 0.17% among 330,000 | AID 485367, 2010;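 note: 0% = uninhibited 1x PFK enzyme wells and -100% = no-enzyme wells; nearly all actives have a fitted effect of over 60% in size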
Target sequence (O15648 whole entry, looked up): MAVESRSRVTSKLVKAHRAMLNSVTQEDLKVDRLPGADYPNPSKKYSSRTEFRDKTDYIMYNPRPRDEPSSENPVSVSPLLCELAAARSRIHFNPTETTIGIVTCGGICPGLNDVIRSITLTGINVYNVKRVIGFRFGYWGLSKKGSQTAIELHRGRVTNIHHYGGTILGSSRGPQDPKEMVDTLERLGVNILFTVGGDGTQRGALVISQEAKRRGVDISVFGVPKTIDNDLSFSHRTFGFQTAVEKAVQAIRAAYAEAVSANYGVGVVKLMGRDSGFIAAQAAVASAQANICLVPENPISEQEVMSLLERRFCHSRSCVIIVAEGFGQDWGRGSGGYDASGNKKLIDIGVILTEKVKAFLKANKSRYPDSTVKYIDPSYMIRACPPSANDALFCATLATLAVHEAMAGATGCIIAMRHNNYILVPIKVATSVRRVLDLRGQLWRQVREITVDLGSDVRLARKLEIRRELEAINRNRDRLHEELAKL
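Luminescent ADP detection (ADP-Glo, two-step: ATP depletion then ADP-to-ATP conversion for luciferase) reported PFK activity after 45 min room-temperature reaction of 1.25 nM enzyme with 0.5 mM F6P and 0.1 mM ATP at pH 8.0.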
A-T KAP1 phos: qHTS Assay for Identifying a Potential Treatment of Ataxia-Telangiectasia; AID 485349, 2010; Potency, µM (titrated, usually from 57.5 µM), for inactives: at the highest dose activation, usual class: activators; hit rate 0.19% among 320,000; F2112 A-T fibroblasts, KAP-1 phosphorylation AlphaLISA; neocarzinostatin DNA damage 30 min before lysis; note: % of control where 0% means no effect; nearly all actives have a fitted effect of over 45% in size
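ATM-like activity read as KAP-1 phosphorylation via AlphaLISA donor/acceptor antibody pairs after lysis and 6 hr at 25C. Cells were ATM-null patient fibroblasts (F2112, hTERT), dosed 60 min, then exposed to the DSB inducer NCS for 30 min.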
ERG-DNA inh: qHTS for Small Molecule Inhibitors of the ERG Ets/DNA interaction. fluorescence polarization, His-ERG Ets domain / labelled DNA. Potency, µM (series often up to 76.9 µM), for inactives: at the highest dose FP activity, negative = inhibition, actives largely listed as inhibitors. hit rate 0.028% among 370,000. AID 624246, 2012; active = well fitted inhibition curve with a large enough effect in the polarisation, with a control signal flat; inconclusive = small, poorly fitted or top-dose-only effect, or effect the other way, or a change in a side signal; inactive = no such curve, though single readings can be large or run the other way; the % refers to the polarisation;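 note: polarization taken with two DNA probes labelled with fluorescein and Texas red; % of control where 0% means no effect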
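His-tagged ERG Ets domain (1 uM in the protein solution; 300mM KCl, 50mM Tris-HCl, 1mM EDTA, 1mM DTT, pH 7.5) received compound, then a probe mix of 5 nM fluorescein-DNA and 100nM Texas-615-DNA. Fluorescence polarization was read for both dyes.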
p53 reactivator: qHTS assay for re-activators of p53 using a Luc reporter; H1299 p53-A138V BP100-luciferase reporter, luminescence, 24 h; Potency, µM (highest dose often 92.2 µM), without a hit: at the top dose activity change, positive = activation, usual class: activators; hit rate 0.063% among 320,000; note: % of control where 0% means no effect; nearly all actives have a fitted effect of over 45% in size
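H1299 (p53-null), stable ts p53-A138V + BP100-Luc; 1000 cells/well, Opti-MEM/10% FBS; cpd 4 pt, 1:5; 24 h, 37 deg C, 5% CO2; detection reagent 10 min RT; luminescence.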
ASM inhibitor: Inhibitors of Secretory Acid Sphingomyelinase (S-ASM): qHTS; Sphingomyelin phosphodiesterase (Homo sapiens), P17405; placental ASM, HMU-PC fluorogenic substrate, 60 min; Potency, µM (highest dose often 57.5 µM), for the others: at the top dose activity change, negative = inhibition, hits mostly inhibitors; hit rate 0.006% among 340,000; AID 504937, 2011
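Fluorescence read-out (Ex 386 nm, Em 447 nm) after stopping the reaction at pH 10. Enzyme: ASM from human placenta; substrate HMU-PC0, 9 uM final; 60 min, 37 °C. Compound preincubation 10 min, ambient temperature.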
GCN5L2 inh: qHTS Assay for Inhibitors of GCN5L2 | hit rate 0.21% among 390,000 | GCN5L2 HAT assay, ThioGlo1 CoA-SH fluorescence | Potency, µM (top dose mostly 58.9 µM), inactives show at the top dose activity change, negative = inhibition, actives largely listed as inhibitors; note: % is set by controls: 0 for no effect and ±100 for the full control effect
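Free CoA generated was detected with ThioGlo1 (50uM) fluorescence at Ex340nm/Em540nm, read immediately and after 20 min at room temperature. Enzyme, 20 nM in HEPES pH 7.5 buffer, saw compounds 15 min before adding 75uM H3(1-25) peptide and 70uM acetyl-CoA.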
Tb PFK KinaseGlo: Tb PFK orthogonal confirmatory assay using ATP depletion (Kinase-Glo Plus) as an alternative measure of Tb PFK activity: Hit Validation. shares compounds with Tb PFK inh-1. Tb PFK enzyme, ATP depletion, Kinase-Glo Plus luminescence. Potency, µM (titrated, usually from 57.5 µM), for inactives: top-dose inhibition. hit rate 47% among 1,100; calls by dose curve; note: nearly all actives have a fitted effect of over 60% in size
Tb PFK inh-2: Inhibitors of T. brucei phosphofructokinase: Hit Validation. shares compounds with Tb PFK inh-1. purified T. brucei PFK, ADP-Glo luminescence, 45 min. Potency, µM (series often up to 57.5 µM), inactives show at the top dose activity change, negative = inhibition, actives largely listed as inhibitors. hit rate 41% among 1,100. AID 504637, 2011;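 note: plate controls were full PFK enzyme control for no effect and no enzyme control for full effect; nearly all actives have a fitted effect of over 60% in size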
Starred values were filed as active, the others as inactive; ? = inconclusive; nt = no result given. Most compounds without a hit are left out; they make up all but 0.55% or so of the library. Unless noted, calls come from the whole dose curve; as a rule, active = well fitted curve in the direction sought with a large enough effect; inconclusive = small, poorly fitted or top-dose-only effect, or another doubt; inactive = no such curve, though single readings can be large; an effect the other way counts as inactive or inconclusive. Potency is the fitted concentration of half-maximal effect.

SMILES	Tb PFK inh-1	A-T KAP1 phos	ERG-DNA inh	p53 reactivator	ASM inhibitor	GCN5L2 inh	Tb PFK KinaseGlo	Tb PFK inh-2
Cc1[nH]c(=O)n(C(C)(C)C)c(=O)c1Cl	nt	nt	nt	nt	nt	-19.1%	nt	nt
C=CCSc1nc2sc3c(c2c(=O)n1CC)CCc1ccccc1-3	13.5µM*	8.1%	-4.3%	?	-0.4%	-29.7%	6.75µM*	10.7µM*
C/C(C/C(C)=C1/SC(=S)NC1=O)=C1\SC(=S)NC1=O	?	-3.6%	24.8%	-3.8%	-5.6%	-26.0%	-29.4%	?
N#Cc1sc(NCc2ccccc2)nc1Cl	19µM*	0.2%	-8.0%	-0.6%	-0.3%	-12.5%	10.7µM*	26.9µM*
COc1cccc2c1C13CC[N+]4(CC5CC5)CO[C@]1(CCC(=O)C3)C4C2	nt	nt	nt	nt	nt	5.1%	nt	nt
Cn1c(=O)oc2cc(S(=O)(=O)CCC(=O)N3CCN(c4ccccc4)CC3)ccc21	1.5%	-12.6%	2.6%	2.7%	17.2%	-2.0%	nt	nt
NC1CCCC[C@H]1N (some centres not stated)	nt	nt	nt	nt	nt	4.2%	nt	nt
Cc1cc(C)cc(N2C(=O)NC(=O)/C(=C\C=C\c3ccco3)C2=O)c1	?	-3.3%	nt	-24.9%	-2.3%	-0.7%	10.7µM*	21.3µM*
COc1ccc(CNc2nc(Cl)c(C#N)s2)cc1	12µM*	7.0%	-3.1%	9.0%	-1.6%	24.8%	7.57µM*	13.5µM*
Cc1ccc(C(C)(C)C)c(OCC(=O)Nc2ccc(Cl)cc2C(=O)c2ccccc2)c1	nt	nt	-5.0%	nt	nt	-5.8%	nt	nt
Cc1cc[n+](-c2[nH]c(=O)sc2/C=N/N=C(\[O-])c2ccncc2)cc1	19µM*	0.9%	-0.1%	6.4%	-2.1%	-5.0%	?	-20.7%
CC(C)N(CCc1ccncc1)C(=O)Nc1ccc(Cl)c(Cl)c1	?	9.5%	-4.3%	-10.3%	3.0%	1.0%	9.0%	-6.8%
CC(=C\C(=O)O)/C(=C\c1cccc2ccccc12)C(=O)O	?	-17.7%	12.2%	3.9%	2.7%	-0.1%	-1.1%	-1.1%
O=C(COC(=O)Cc1ccccc1)NNC(=O)c1ccc([N+](=O)[O-])cc1	13.2%	2.6%	-0.6%	10.9%	-7.6%	-18.0%	nt	nt
CCN1C[C@]2(COC)CC[C@H](OC)[C@@]34C5C[C@@H]6[C@@H](OC)C[C@@]7(OCO[C@@]7([C@@H](O)C23)[C@@H]14)C5[C@H]6OC (some centres not stated)	nt	nt	nt	nt	nt	17.0%	nt	nt
C[C@@H]1Cc2c(Cl)cc(C(=O)N[C@H](Cc3ccccc3)C(=O)O)c(O)c2C(=O)O1	nt	nt	nt	nt	nt	29.8%	nt	nt
C/C=C/C=C/C(=O)N1CC2(CC(c3cccc(NC(=O)CCCCC)c3)=NO2)C[C@H]1C(N)=O (some centres not stated)	?	-22.6%	12.8%	-1.7%	-0.6%	-5.2%	?	?
N/C(=N\N=C/c1ccc(-c2ccc(O)c(C(=O)O)c2)o1)N[N+](=O)[O-]	0.9%	-1.6%	-4.4%	3.0%	-0.5%	?	nt	nt
N=C1SCC(=O)N1c1ncc(Cc2cccc(Cl)c2)s1	?	12.6%	1.5%	-5.4%	-2.3%	-7.3%	23.9µM*	?
O=C(O)COc1ccccc1C=NNc1ccc([N+](=O)[O-])cc1S(=O)(=O)Nc1ccc(Cl)cc1	19µM*	-2.5%	8.4%	-1.2%	-8.7%	?	30.1µM*	?
N#C/C(C(=O)Nc1ccc(Cl)cc1)=C(/S)Nc1ccccc1	9.53µM*	-5.8%	4.2%	8.7%	-17.9%	7.94µM*	15.1µM*	?
NS(=O)(=O)c1ccc(NC(=S)Nc2cc(Cl)c(Cl)cc2Cl)cc1	?	6.5%	0.8%	-4.2%	-1.6%	-4.8%	26.9µM*	?
Nc1nc2ccccc2n1CCOc1ccc(F)cc1	?	0.7%	0.8%	?	-1.1%	1.1%	13.5µM*	21.3µM*
O=S(=O)(c1ccc(O)cc1)c1ccc(O)cc1	5.6%	0.5%	-5.3%	-2.5%	0.4%	1.7%	nt	nt
C[C@@]12CC[C@@H]3c4ccc(O)cc4C[C@H](CCCCCCCCCS(=O)CCCC(F)(F)C(F)(F)F)[C@H]3[C@@H]1CC[C@@H]2O (some centres not stated)	nt	nt	nt	nt	nt	-10.1%	nt	nt
O=C(NCc1cccc(Cl)c1)c1ccc2c(c1)OCCO2	23.9µM*	-9.6%	1.5%	?	-2.3%	-7.6%	13.5µM*	19µM*
CCCOc1ccc(C(C)=O)cc1Cc1c(O)[nH]c(=S)[nH]c1=O	-18.7%	10.7%	9.2%	2.1%	0.7%	?	nt	nt
CN(C)C=Nc1ccc(Cl)c(Cl)c1	26.9µM*	-2.6%	-0.2%	0.3%	1.0%	2.2%	12.5%	-7.9%
COc1ccccc1C(=O)Nc1ccc2c(c1)CC1(C(=O)N(C)C(=O)N(C)C1=O)C1CCCN21 (configuration not stated)	-1.1%	-2.9%	25.7%	3.7%	25.0%	-21.7%	nt	nt
Cc1nc(CCl)cc(=O)[nH]1	1.4%	-3.3%	25.2%	21.8%	0.9%	-2.0%	nt	nt

Bioassay records from PubChem BioAssay.
